# Measured values: ChEMBL document CHEMBL3988442, “University of Dundee, Small-Polar-MMV Screening Library” (2021)
# Screen size: about 66,000 compounds; about 960 (1.5%) showed an effect of 50% or more. The full list was thinned out, with strong results kept by preference.
# Test system: Trypanosoma brucei
# Assay: Trypanosoma brucei 72 hour study
# Assay type: functional, organism-based
# Parameters: scale not given: in the data most compounds retested in dose-response had high values
compound,measurement,setting,value
Cc1ccsc1C(=O)N1CCC2(CC(N(C)c3ccncn3)C2)C1 (stereo not drawn),Percent Effect,"30.3 µM, […]",-9.037%
O=C(Nc1ccc(F)cc1)N1C[C@H]2C[C@H](C(=O)N3CCCC3)[C@@H](C1)O2,Percent Effect,"30.3 µM, […]",-4.677%
Cc1nc(-n2nc(-c3cccs3)cc2N)[nH]c(=O)c1C,Percent Effect,"30 µM, 30.03 µM",6.214%
Cc1cc(=O)[nH]c(-n2nc(-c3cccs3)cc2N)n1,Percent Effect,"30 µM, 30.03 µM",-18.7%
CCc1c(C)nc(-n2nc(-c3cccs3)cc2N)[nH]c1=O,Percent Effect,"30 µM, 30.03 µM",63.75%
Nc1c(N2CCOCC2)ncnc1N1CCOCC1,Percent Effect,"30.3 µM, […]",-8.78%
same,Percent Effect,"10 mM, 10 mM as filed; unlikely as a test dose",-35.44%
CCN1CC2(CC1=O)CN(Cc1ccco1)CCN(C(=O)C(C)C)C2.O=C(O)C(F)(F)F (stereo not drawn),Percent Effect,"30 µM, 30.03 µM",0.2286%
Cc1ccc(CN(CCCn2ccnc2)Cc2c(F)cccc2F)s1.O=C(O)CC(O)(CC(=O)O)C(=O)O,Percent Effect,"30.3 µM, […]",-13.01%
CN(Cc1ccncc1)Cc1cnn(-c2ccc(F)cc2)c1,Percent Effect,"30 µM, 30.03 µM",-38.94%
O=C(Cc1c(F)cccc1Cl)Nc1cc(N2CCCC2)ncn1,Percent Effect,"30 µM, 30.03 µM",-1.859%
O=C(Cc1c(F)cccc1Cl)Nc1cc(N2CCOCC2)ncn1,Percent Effect,"30 µM, 30.03 µM",100.3%
O=C(Cc1ccccc1Cl)Nc1cc(N2CCCC2)ncn1,Percent Effect,"30 µM, 30.03 µM",-11.61%
Cc1cccc(OCc2ccc(C(=O)N3N=CCC3(O)C(F)(F)F)o2)c1 (stereo not drawn),Percent Effect,"30.3 µM, […]",67.46%
O=C(c1ccc(COc2ccc(Cl)cc2)o1)N1N=CCC1(O)C(F)(F)F (stereo not drawn),Percent Effect,"30.3 µM, […]",99.58%
O=C(Cc1ccc(Cl)cc1)N1CCC(O)(C(F)(F)F)C1 (stereo not drawn),Percent Effect,"30.3 µM, […]",-19.5%
O=C(c1ccc(COc2ccccc2Cl)o1)N1N=CCC1(O)C(F)(F)F (stereo not drawn),Percent Effect,"30.3 µM, […]",31%
COc1ccc(C(=O)N2CCC(Oc3cccc(C)c3)(C(=O)O)CC2)o1,Percent Effect,"30 µM, 30.03 µM",-24.59%
COCc1ccc(C(=O)N2CCC(Oc3ccccc3)(C(=O)O)CC2)o1,Percent Effect,"30 µM, 30.03 µM",-16.4%
COc1c(CNCc2ccc(C(=O)N(C)C(C)C)cc2)c(C)nn1C,Percent Effect,10 µM,-22.99%
Cc1c(CNCc2nn(-c3ccccc3)c3c2CCC3)cc(C#N)n1C,Percent Effect,"30 µM, 30.03 µM",-10.92%
Cc1noc(C)c1CNCc1nn(-c2ccccc2)c2c1CCC2,Percent Effect,"30 µM, 30.03 µM",-40.9%
COc1ccccc1CNCc1nn(-c2ccccc2)c2c1CCC2,Percent Effect,"30 µM, 30.03 µM",105.2%
Cc1cncc(C(=O)N2CCO[C@H]3[C@H](OCCN(C)C)CC[C@@H]32)c1.O=C(O)C(F)(F)F.O=C(O)C(F)(F)F,Percent Effect,"30.3 µM, […]",-21.9%
Cc1n[nH]c(C)c1C1COCCN1C(=O)c1cc(F)ccc1F (stereo not drawn),Percent Effect,"30.3 µM, […]",-0.3197%
CNC(=O)CN1CC[C@H]2CN(C(=O)c3cccn3C)C[C@H]2C1.O=C(O)C(F)(F)F,Percent Effect,"30.3 µM, […]",-42.42%
N[C@@H]1CCN(Cc2cc(-c3ccccc3OC(F)(F)F)no2)C[C@H]1O,Percent Effect,"30 µM, 30.03 µM",-20.57%
NC1CCCCN(Cc2cc(-c3ccccc3OC(F)(F)F)no2)C1 (stereo not drawn),Percent Effect,"30 µM, 30.03 µM",101.5%
OC1COCCN(Cc2cc(-c3ccccc3OC(F)(F)F)no2)C1 (stereo not drawn),Percent Effect,"30 µM, 30.03 µM",-31.26%
O=C(O)C(F)(F)F.O=C(O)C(F)(F)F.c1ccc(OCc2nnc3n2CCN(CC2CC2)C3)nc1,Percent Effect,"30 µM, 30.03 µM",16.25%
CC(C)Oc1ncccc1CNC(=O)N1CCC1,Percent Effect,"30.3 µM, […]",-18.33%
COc1ccc(C)cc1C(C)NS(=O)(=O)c1ccc2c(c1)CCC(=O)N2 (stereo not drawn),Percent Effect,"30 µM, 30.03 µM",-36.95%
COc1ccc(C(C)NS(=O)(=O)c2ccc3c(c2)CCC(=O)N3)cc1F (stereo not drawn),Percent Effect,"30 µM, 30.03 µM",95.9%
COc1ccc(C)cc1CCNS(=O)(=O)c1ccc2c(c1)CCC(=O)N2,Percent Effect,"30 µM, 30.03 µM",-47.2%
CC(CN1CCOCC1)OC(=O)c1ccccc1Cl.Cl (stereo not drawn),Percent Effect,"30 µM, 30.03 µM",-53.51%
CC(C)N(C)Cc1cnc2n1CCN(Cc1ccc(F)cc1)C2.O=C(O)C(F)(F)F.O=C(O)C(F)(F)F,Percent Effect,"30.3 µM, […]",5.253%
Cc1c(C(=O)N2CCN(C)CC2)n(C)c2ccc(Cl)cc12,Percent Effect,"30.3 µM, […]",12.9%
Cc1c(C(=O)N2CCN(c3ccccn3)CC2)n(C)c2ccc(Cl)cc12,Percent Effect,"30.3 µM, […]",79.78%
Cc1c(C(=O)N2CCN(c3ncccn3)CC2)n(C)c2ccc(Cl)cc12,Percent Effect,"30.3 µM, […]",36.3%
Cn1ccnc1CN1CCC2(CC1)Cc1ccccc1CNC2=O.O=C(O)C(F)(F)F,Percent Effect,"30.3 µM, […]",-47.04%
CN(C)c1cc(CC(NC(=O)C2CC2)c2ccccc2)nc(C2CC2)n1 (stereo not drawn),Percent Effect,"30.3 µM, […]",52.69%
CC(C)C(=O)NC(Cc1cc(N(C)C)nc(C2CC2)n1)c1ccccc1 (stereo not drawn),Percent Effect,"30.3 µM, […]",30.74%
CCC(=O)NC(Cc1cc(N(C)C)nc(C2CC2)n1)c1ccccc1 (stereo not drawn),Percent Effect,"30.3 µM, […]",13.14%
CC(C)(C)CN1CC(COc2ccccc2)Oc2ccncc2S1(=O)=O (stereo not drawn),Percent Effect,"30.3 µM, […]",-12.26%
O=C(O)C(F)(F)F.c1coc(CN2CCO[C@H]3[C@@H](OCC4CC4)CC[C@@H]32)c1,Percent Effect,"30.3 µM, […]",-12.22%
Cc1nc(CN2CCN(C)C(=O)C23CCN(C(C)C)CC3)cs1.O=C(O)C(F)(F)F,Percent Effect,"30.3 µM, […]",-9.175%
Fc1ccc(Oc2ccc(CNCC3CNc4ccnn4C3)cn2)cc1 (stereo not drawn),Percent Effect,"30.3 µM, […]",22.41%
same,Percent Effect,"10 mM, 10 mM as filed; unlikely as a test dose",-33.28%
